# Laboratory results as given in PubChem BioAssay.
# Active and inactive are the calls of the source.
# What was measured:
# [1] = tested on: Plasmodium falciparum Sir2 (PF13_0152, Sir2A); assay: Plasmodium falciparum Sir2A binding compounds – biochemical, small-molecule microarray, 635 nm fluorescence, primary screen (AID 1098); details: fluorescence 635 nm, higher = more signal;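 further: score merges spot fluorescence intensity with its signal-to-noise ratio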
# [2] = probe aDKK1 binding to arrayed compounds – biochemical, biotinylated probe, 635/667 nm fluorescence, primary screen (AID 1099); details: small-molecule microarray, higher = more signal;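 further: score merges 667nm spot fluorescence with signal to noise across triplicate slides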
# [3] = probe aCHRDL2 binding to arrayed compounds – biochemical, biotinylated probe, 635/667 nm fluorescence, primary screen (AID 1100); details: small-molecule microarray, higher = more signal
# [4] = change in splice reporter luminescence, either direction, cell-based, HEK293, spliceosome inhibition project, primary screen (AID 1101); details: HEK293 splicing luciferase reporter, 24 h, higher = more signal, called active from +8 up or from −8 down;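 further: HEK293 cells carrying a splicing-competent luciferase reporter gene; test concentration not given here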
# [5] = biological target: Fibroblast growth factor 10 (Homo sapiens) (UniProt O15520); assay: compounds binding fibroblast growth factor 10 – biochemical, small-molecule microarray, 635 nm fluorescence, primary screen (AID 1102); details: FGF10 binding, fluorescence 635 nm, higher = more signal
# Fibroblast growth factor 10 (Homo sapiens), sequence (O15520 whole entry, looked up): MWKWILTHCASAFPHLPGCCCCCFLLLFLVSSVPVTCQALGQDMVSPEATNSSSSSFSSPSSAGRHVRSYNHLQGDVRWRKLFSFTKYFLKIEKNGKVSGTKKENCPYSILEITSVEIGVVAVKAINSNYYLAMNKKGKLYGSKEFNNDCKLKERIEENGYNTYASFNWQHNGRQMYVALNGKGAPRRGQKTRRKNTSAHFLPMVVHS
# [6] = tested on: glycogen synthase kinase-3 (GSK3A per assay name; protocol says GSK3B); assay: compounds binding glycogen synthase kinase-3 – biochemical, small-molecule microarray, 635 nm fluorescence, GSK3A, primary screen (AID 1103); details: fluorescence 635 nm, higher = more signal; further: the record names both GSK3A and GSK3B
# [7] = biological target: Epidermal growth factor receptor (Homo sapiens) (UniProt P00533); assay: compounds binding epidermal growth factor receptor – biochemical, small-molecule microarray, 635 nm fluorescence, primary screen (AID 1104); details: EGFR binding, higher = more signal;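 further: score merges 667 nm emission intensity with spot signal to noise over triplicate slides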
# Epidermal growth factor receptor (Homo sapiens), sequence (P00533 whole entry, looked up): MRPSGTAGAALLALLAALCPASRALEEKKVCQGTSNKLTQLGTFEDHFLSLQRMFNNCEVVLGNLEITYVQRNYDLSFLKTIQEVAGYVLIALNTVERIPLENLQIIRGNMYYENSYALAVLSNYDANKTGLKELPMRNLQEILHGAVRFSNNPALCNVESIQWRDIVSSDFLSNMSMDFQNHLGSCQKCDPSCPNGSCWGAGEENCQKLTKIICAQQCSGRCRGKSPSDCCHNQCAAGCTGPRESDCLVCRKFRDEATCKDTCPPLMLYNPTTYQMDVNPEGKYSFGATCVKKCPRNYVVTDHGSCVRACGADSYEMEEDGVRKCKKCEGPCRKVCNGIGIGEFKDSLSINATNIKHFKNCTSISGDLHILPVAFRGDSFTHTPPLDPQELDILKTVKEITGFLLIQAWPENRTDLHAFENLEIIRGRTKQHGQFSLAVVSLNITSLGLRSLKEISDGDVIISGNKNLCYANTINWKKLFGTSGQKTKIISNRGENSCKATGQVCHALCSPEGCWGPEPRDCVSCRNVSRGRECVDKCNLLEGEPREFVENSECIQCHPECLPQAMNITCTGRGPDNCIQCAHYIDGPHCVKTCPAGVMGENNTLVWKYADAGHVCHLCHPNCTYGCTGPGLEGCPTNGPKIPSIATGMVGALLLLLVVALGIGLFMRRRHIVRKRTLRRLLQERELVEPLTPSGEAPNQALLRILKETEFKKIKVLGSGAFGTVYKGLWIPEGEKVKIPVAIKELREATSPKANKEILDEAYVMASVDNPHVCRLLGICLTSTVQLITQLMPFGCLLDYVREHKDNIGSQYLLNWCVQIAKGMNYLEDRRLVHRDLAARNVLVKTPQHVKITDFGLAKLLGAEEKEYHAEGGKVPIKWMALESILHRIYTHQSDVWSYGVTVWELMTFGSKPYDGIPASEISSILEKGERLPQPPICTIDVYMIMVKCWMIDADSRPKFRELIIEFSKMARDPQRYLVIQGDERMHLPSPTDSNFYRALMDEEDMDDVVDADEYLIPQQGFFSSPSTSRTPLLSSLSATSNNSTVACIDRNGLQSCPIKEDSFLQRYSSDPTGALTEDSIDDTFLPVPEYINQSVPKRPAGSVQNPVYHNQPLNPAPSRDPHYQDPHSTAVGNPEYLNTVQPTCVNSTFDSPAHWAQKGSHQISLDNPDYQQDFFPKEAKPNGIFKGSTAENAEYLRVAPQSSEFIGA
# [8] = biological target: Follistatin-related protein 3 (Homo sapiens) (UniProt O95633); assay: compounds binding follistatin-related protein 3 – biochemical, small-molecule microarray, 635 nm fluorescence, primary screen (AID 1105); details: FSTL3 binding, higher = more signal;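 further: score merges emission near 667 nm and signal to noise per printed spot across three slides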
# Follistatin-related protein 3 (Homo sapiens), sequence (O95633 whole entry, looked up): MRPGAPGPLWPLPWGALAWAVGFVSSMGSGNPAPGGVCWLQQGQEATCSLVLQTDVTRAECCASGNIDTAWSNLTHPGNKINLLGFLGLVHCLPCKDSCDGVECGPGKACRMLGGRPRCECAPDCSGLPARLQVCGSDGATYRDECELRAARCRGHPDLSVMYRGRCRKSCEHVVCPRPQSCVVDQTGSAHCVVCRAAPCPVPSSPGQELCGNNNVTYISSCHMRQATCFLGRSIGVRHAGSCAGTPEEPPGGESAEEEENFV
# [9] = biological target: Dickkopf-related protein 1 (Homo sapiens) (UniProt O94907); assay: small molecules binding DKK1 protein – biochemical, small-molecule microarray, 635 nm fluorescence scan, primary screen (AID 1106); details: higher = more signal;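 further: score merges emission near 667 nm with signal to noise over three replicate slides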
# Dickkopf-related protein 1 (Homo sapiens), sequence (O94907 whole entry, looked up): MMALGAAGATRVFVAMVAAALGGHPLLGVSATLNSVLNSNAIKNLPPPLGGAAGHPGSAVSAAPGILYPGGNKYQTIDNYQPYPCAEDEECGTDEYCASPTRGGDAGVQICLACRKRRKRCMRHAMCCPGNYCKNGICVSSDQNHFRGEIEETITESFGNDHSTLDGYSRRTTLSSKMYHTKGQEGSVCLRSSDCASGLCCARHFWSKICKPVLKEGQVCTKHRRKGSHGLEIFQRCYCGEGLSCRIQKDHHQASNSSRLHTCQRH
# [10] = tested on: Inhibin beta A chain (activin A); assay: small molecules binding activin A – biochemical, small-molecule microarray, 635 nm fluorescence scan, primary screen (AID 1107); details: INHBA, higher = more signal;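 further: mouse activin A protein probed at 4.33 µg/mL on printed slides; score merges bound-protein fluorescence near 667 nm with spot signal-to-noise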
# [11] = tested on: Human papillomavirus type 1a protein E7 (residues 44-93); assay: small molecules binding HPV E7 44-93 – biochemical, small-molecule microarray, residues 44-93, 635 nm fluorescence, primary screen (AID 1108); details: fluorescence 635 nm, higher = more signal;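 further: E7 fragment applied at 1 µg/mL in TBST for 1 h at 4 C; score combines spot fluorescence with its signal to noise ratio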
# [12] = hepatitis C replication reporter changes, two-sided – Huh7 cells, luciferase reporter, HCV replication inhibitor project, primary screen (AID 1109); details: Huh7 HCV replicon luciferase reporter, 48 h; higher = more signal;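 further: huh7 hepatoma cells harbouring a luciferase neomycin HCV replicon reporter; luciferase luminescence as measure of HCV replicon replication; test concentration not given here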
# [13] = biological target: Left-right determination factor 2 (Homo sapiens) (UniProt O00292); assay: small molecules binding LEFTY2 protein – biochemical, small-molecule microarray, 635 nm fluorescence scan, primary screen (AID 1110); details: higher = more signal
# Left-right determination factor 2 (Homo sapiens), sequence (O00292 whole entry, looked up): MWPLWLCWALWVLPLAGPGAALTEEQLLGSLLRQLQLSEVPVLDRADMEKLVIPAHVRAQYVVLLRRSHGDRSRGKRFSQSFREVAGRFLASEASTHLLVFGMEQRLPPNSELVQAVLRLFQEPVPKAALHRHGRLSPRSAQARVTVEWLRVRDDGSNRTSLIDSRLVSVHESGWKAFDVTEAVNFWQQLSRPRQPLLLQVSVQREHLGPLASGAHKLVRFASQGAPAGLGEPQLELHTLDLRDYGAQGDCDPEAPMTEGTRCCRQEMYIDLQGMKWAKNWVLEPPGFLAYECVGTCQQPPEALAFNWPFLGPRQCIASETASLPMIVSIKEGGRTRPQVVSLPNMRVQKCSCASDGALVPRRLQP
# [14] = biological target: Calmodulin-1 (Homo sapiens) (UniProt P0DP23); assay: small molecules binding calmodulin-1 with EGTA – biochemical, small-molecule microarray, Cy5-labelled CALM1, profiling panel (AID 1111); details: Cy5-CALM1 binding fluorescence, higher = more signal;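 further: labelled calmodulin applied in Tris saline Tween buffer holding calcium plus EGTA and DTT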
# [15] = biological target: Calmodulin-1 (Homo sapiens) (UniProt P0DP23); assay: small molecules binding Ca-loaded calmodulin-1 – biochemical, small-molecule microarray, Cy5-labelled CALM1, plus calcium, artefact control for SMM control-protein annotation, profiling panel (AID 1112); details: Cy5-CALM1 binding fluorescence, higher = more signal;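 further: score merges spot fluorescence with signal to noise from triplicate slides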
# [16] = probe aWnt5a binding to arrayed compounds – biochemical, biotinylated probe, 635/667 nm fluorescence, primary screen (AID 1113); details: small-molecule microarray, higher = more signal;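 further: score merges 667 nm fluorescence intensity with signal-to-noise per printed feature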
# [17] = probe aShh binding to arrayed compounds – biochemical, biotinylated probe, 635/667 nm fluorescence, primary screen (AID 1114); details: small-molecule microarray, higher = more signal;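 further: probe is biotin-labelled aShh protein from a stem cell growth factor screen; measures binding of labelled protein to compounds printed on the slide; score merges feature fluorescence at 667 nm with signal-to-noise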
# [18] = probe aNog binding to arrayed compounds – biochemical, biotinylated probe, 635/667 nm fluorescence, primary screen (AID 1115); details: small-molecule microarray, higher = more signal;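 further: probe is biotinylated aNog protein used at 0.15 µg/mL for 1 h at 4 C; z-score combines 667 nm fluorescence of each spot with its signal to noise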
# [19] = biological target: Torsin-1A-interacting protein 1 (Homo sapiens) (UniProt Q5JTV8); assay: compound microarray binding of lysate hLAP1 – cell lysate, small-molecule microarray, COS7 lysate, 635/667 nm fluorescence, primary screen (AID 1116); details: 635 nm fluorescence, higher = more signal
# Torsin-1A-interacting protein 1 (Homo sapiens), sequence (Q5JTV8 whole entry, looked up): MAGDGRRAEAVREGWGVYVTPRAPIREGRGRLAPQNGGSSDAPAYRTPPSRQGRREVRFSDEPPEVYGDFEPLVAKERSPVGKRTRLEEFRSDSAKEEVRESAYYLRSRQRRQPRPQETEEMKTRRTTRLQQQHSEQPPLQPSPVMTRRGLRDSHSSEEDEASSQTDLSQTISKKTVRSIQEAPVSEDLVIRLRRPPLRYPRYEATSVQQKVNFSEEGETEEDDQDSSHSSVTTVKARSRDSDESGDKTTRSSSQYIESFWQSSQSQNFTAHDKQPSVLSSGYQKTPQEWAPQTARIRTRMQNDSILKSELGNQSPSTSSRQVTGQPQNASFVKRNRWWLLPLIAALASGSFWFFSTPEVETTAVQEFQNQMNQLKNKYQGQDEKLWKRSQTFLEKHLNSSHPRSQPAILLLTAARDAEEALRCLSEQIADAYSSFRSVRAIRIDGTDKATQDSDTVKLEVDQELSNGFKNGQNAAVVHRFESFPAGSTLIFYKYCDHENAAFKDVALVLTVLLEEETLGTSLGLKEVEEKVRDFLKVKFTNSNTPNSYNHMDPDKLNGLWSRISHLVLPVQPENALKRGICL
# [20] = biological target: Alpha-bungarotoxin (Bungarus multicinctus) (UniProt P60615); assay: compounds binding labelled alpha-BTX control protein – biochemical, small-molecule microarray, Alexa647 label, 635/667 nm fluorescence, artefact control for SMM control protein annotation, profiling panel (AID 1117); details: alpha-BTX-A647 binding fluorescence, higher = more signal
# Alpha-bungarotoxin (Bungarus multicinctus), sequence (P60615 whole entry, looked up): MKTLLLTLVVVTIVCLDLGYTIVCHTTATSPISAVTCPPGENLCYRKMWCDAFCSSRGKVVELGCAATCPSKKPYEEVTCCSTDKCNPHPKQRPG
SMILES,composite z-score [1],composite z-score [2],composite z-score [3],z-score [4],composite z-score [5],composite z-score [6],composite z-score [7],composite z-score [8],composite z-score [9],composite z-score [10],composite z-score [11],z-score [12],composite z-score [13],composite z-score [14],composite z-score [15],composite z-score [16],composite z-score [17],composite z-score [18],composite z-score [19],composite z-score [20]
COc1ccc(C(=O)Nc2ccc(CN3C(=O)[C@@]4(O[C@@H](CC(=O)N5CCC[C@H]5CO)[C@H]([Si](C)(C)c5ccc(OC)cc5)[C@H]4C)c4ccccc43)cc2)cc1,1.4,-0.143,-0.0233,-0.681 (inactive),1.38,1.29,1.02,1.44,1.14,0.715,0.825,-2.19,1.13,0.11,-0.654,-0.0643,0.0639,-0.0503,1.01,1.12
O=C1O[C@H](c2ccccc2)[C@H](c2ccccc2)N2[C@H]1[C@@H](C(=O)N1CCN(c3ncccn3)CC1)[C@]1(C(=O)Nc3ccc(C#CC4=CCCCC4)cc31)[C@H]2c1ccc(O)cc1,0.789,-0.0869,0.566,-0.725 (inactive),0.76,0.754,0.442,0.738,-0.0441,-0.0074,1.41,-1.98,0.144,0.961,0.336,-0.0721,-0.221,0.113,0.792,1.44
C[C@@]1([C@@H](NC(=O)c2ccccc2)c2ccc(-c3ccccc3)cc2)C[C@H]1C1CCCCC1,-0.443,1.18,1.26,0.665 (inactive),-0.145,-0.82,-0.573,-0.503,-0.932,1.09,-0.752,0.602,-0.535,1.32,1.19,-0.006,-0.353,0.18,0.294,-0.272
COc1ccc(C(O)C2C=CC3C(=O)N(c4ccccc4)C(=O)C3N2Nc2ccccc2F)cc1OCc1ccccc1 (stereo not given),1.21,1.21,1.08,0.249 (inactive),0.771,0.693,0.0115,0.711,-0.633,1.35,1.4,-0.0689,-0.477,2.15,0.983,0.108,0.232,-0.115,1.2,1.55
COC(=O)[C@@]1(Cc2ccccc2)[C@H]2c3cc(C(=O)N4CCCC4)n(Cc4cccc5ccccc45)c3C[C@H]2CN1C(=O)c1ccccc1,0.473,2.15,1.44,-1.33 (inactive),0.664,-0.348,0.0512,0.272,-0.922,1.07,0.696,-1.55,-0.188,1.51,1.42,0.816,1.96,0.714,0.434,0.645
CC(=O)NCCCC[C@@H]1NC(=O)[C@@H]2C[C@H](C(=O)NCCCCN(C)C)[C@H](c3cccc(OCCO)c3)N2C1=O,1.4,-0.0978,0.529,0.805 (inactive),0.556,0.117,-0.12,0.227,0.0332,-0.609,-0.426,0.471,-0.419,0.017,0.0573,-0.0944,0.0048,-0.0474,-1.4,0.473
CC(C)N1C(=O)[C@@]2(Cc3ccccc31)c1ccccc1C(=O)N(C1CCCCC1)[C@H]2c1ccc(CO)cc1,1.15,-0.307,-0.194,0.0789 (inactive),0.206,0.856,0.507,1.17,0.788,0.899,0.683,-1.26,0.0232,-0.435,-0.56,-0.063,-0.195,-0.399,0.103,0.284
O=C1[C@H]2C=C(Br)[C@H](C[C@@H]2c2ccccc2)[C@@]12CO2,-0.0067,-0.217,-0.261,0.723 (inactive),0.774,0.381,0.513,0.733,0.765,0.648,0.235,-3.33,1.02,-0.428,-0.441,-0.152,-0.414,-0.461,0.0974,0.0148
COCCOC(=O)N1C(=O)[C@@]2(c3cc(C#CC4=CCCCC4)ccc31)[C@H](c1ccc(O)cc1)N1[C@H](c3ccccc3)[C@H](c3ccccc3)OC(=O)[C@H]1[C@@H]2C(N)=O,1.03,-0.327,-0.624,-1.03 (inactive),1.17,1.12,0.584,1.16,0.639,0.155,1.19,-0.696,0.63,0.624,0.0442,-0.0165,0.157,-0.564,0.745,1.04
COc1ccc([Si](C)(C)[C@H]2[C@H](CC(=O)N3Cc4ccccc4C[C@H]3CO)O[C@@]3(C(=O)N(Cc4ccc(N5CCC5=O)cc4)c4ccccc43)[C@@H]2C)cc1,1.21,-0.283,0.51,-0.315 (inactive),1.15,0.972,1.11,1.44,1,1.28,1.37,-3.99,1.22,1.02,-0.89,0.0158,-0.144,1.65,1.45,0.548
CCN(CC)c1ccc(N2CC=CC34O[C@@H]5/C=C\CCC(C)OC(=O)C5[C@H]3C(=O)N(C(CO)C(C)C)[C@@H]4C2=O)cc1 (stereo not given in full),0.492,-0.204,0.0959,-0.208 (inactive),-0.709,-0.806,-0.532,-1.1,-0.41,1.15,-0.0747,-0.668,-0.896,-0.55,-0.866,-0.062,0.214,-0.287,-0.251,0.174
